In the library only some 6.9% were active in any assay of this set; here they are far more common.
ASM inhibitor – Inhibitors of Secretory Acid Sphingomyelinase (S-ASM): qHTS | Sphingomyelin phosphodiesterase (Homo sapiens), P17405 | placental ASM, HMU-PC fluorogenic substrate, 60 min | Potency, µM (titrated, usually from 57.5 µM), inactives show at the highest dose activity change, negative = inhibition, usual class: inhibitors | hit rate 0.006% among 340,000 | AID 504937, 2011; also: potency is read from the fitted curve at half-maximal effect
Target sequence (P17405 47-631 limits assumed): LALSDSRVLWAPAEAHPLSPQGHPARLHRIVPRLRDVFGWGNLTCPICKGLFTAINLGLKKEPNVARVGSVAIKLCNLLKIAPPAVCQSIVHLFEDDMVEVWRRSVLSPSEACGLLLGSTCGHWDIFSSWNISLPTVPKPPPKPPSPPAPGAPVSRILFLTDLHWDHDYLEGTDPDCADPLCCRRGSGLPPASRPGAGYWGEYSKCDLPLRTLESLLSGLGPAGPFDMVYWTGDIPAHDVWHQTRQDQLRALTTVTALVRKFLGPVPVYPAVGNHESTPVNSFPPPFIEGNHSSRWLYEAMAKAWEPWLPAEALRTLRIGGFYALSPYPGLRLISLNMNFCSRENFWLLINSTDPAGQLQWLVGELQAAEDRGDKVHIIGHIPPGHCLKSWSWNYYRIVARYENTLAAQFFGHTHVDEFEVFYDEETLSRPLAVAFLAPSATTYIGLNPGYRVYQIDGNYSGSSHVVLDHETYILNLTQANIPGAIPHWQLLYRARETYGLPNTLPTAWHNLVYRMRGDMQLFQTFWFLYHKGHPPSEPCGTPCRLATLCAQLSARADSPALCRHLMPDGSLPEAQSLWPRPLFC
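Steps: dispense placental human ASM, pin compound, wait 10 min at room temperature, add HMU-PC0 substrate at 9 uM final, incubate 60 min at 37 °C, add stop solution raising pH to 10, read fluorescence.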
MCF10A rerep – A quantitative high throughput screen for small molecules that induce DNA re-replication in MCF 10a normal breast cells. MCF 10A DNA re-replication, Hoechst nuclear intensity, 48 h. Potency, µM (top dose mostly 46.1 µM), for inactives: top-dose activity, positive = re-replication, hits mostly activators. hit rate 2.9% among 350,000; also: potency is read from the fitted curve at half-maximal effect; % of control where 0% means no effect; nearly all actives have a fitted effect of over 50% in size
Giardia kill – Small Molecules that selectively kill Giardia lamblia: qHTS. Giardia lamblia trophozoite viability. activity change, % at 7.66 µM, hits read low. hit rate 0.15% among 340,000; in the data active = activity change below about -80%; inconclusive = between about -30% and that limit;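 also: parasites exposed to compound for two days anaerobically before the ATP read; % is scaled to controls: 0 for no effect and ±100 for the full control effect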
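Media and compound were dispensed first, then trophozoites at 100 cells/well; plates sat 48 hrs at 37 deg C without oxygen before ATP luminescence reagent was added and read after 15-30 min at room temperature.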
KB-3-1 cytotox – qHTS assay for MDR1-selective chemotherapeutics: Primary screen using the parental adenocarcinoma cell KB-3-1; KB-3-1 viability, CellTiter-Glo ATP luminescence, 72 h; Potency, µM (highest dose often 46.1 µM), usual class: cytotoxic; hit rate 1.4% among 400,000; AID 1347075, 2019; also: potency is read from the fitted curve at half-maximal effect; % is scaled to controls: 0 for no effect and ±100 for the full control effect; nearly all actives have a fitted effect of over 60% in size
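72 h, 37 °C compound treatment of KB-3-1 parental cells; CellTiter-Glo added, 10 min, luminescence read. Data corrected against DMSO-only plates and normalized before curve fitting.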
SW480 rerep – A quantitative high throughput screen for small molecules that induce DNA re-replication in SW480 colon adenocarcinoma cells. SW480 DNA re-replication, Hoechst DNA content imaging, 48 h. AID 624297, 2012. hit rate 1.8% among 340,000. Potency, µM (doses to about 46.1 µM), inactives show top-dose re-replication activation, actives largely listed as activators; also: potency is read from the fitted curve at half-maximal effect; % of control where 0% means no effect; nearly all actives have a fitted effect of over 55% in size
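DNA re-replication was detected as more nuclei of elevated Hoechst intensity after 48 hr exposure to compound (23 nL pinned per well of 250 cells).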
KB-V1 MDR tox – qHTS assay for MDR1-selective chemotherapeutics: Primary screen using the drug-selected MDR subline cells KB-V1; KB-V1 MDR cells viability, CellTiter-Glo, 72 h; Potency, µM (highest dose often 46.1 µM), usual class: cytotoxic; hit rate 3.4% among 400,000; also: potency is read from the fitted curve at half-maximal effect; % is scaled to controls: 0 for no effect and ±100 for the full control effect; nearly all actives have a fitted effect of over 60% in size
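KB-V1, DMEM (no phenol red) + 10% FBS; cpd pin-transferred, titration series; 72 h, 37 degrees C; CellTiter-Glo, luminescence. Data normalized, curve-fit.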
* hit, by the source's call; i = inactive; ? = inconclusive; / = no result given. Unless noted, calls follow the shape of the dose curve; as a rule, active = well fitted curve in the direction sought with a large enough effect; inconclusive = small, poorly fitted or top-dose-only effect, or another doubt; inactive = no such curve, though single readings can be large; an effect the other way counts as inactive or inconclusive.

SMILES | ASM inhibitor | MCF10A rerep | Giardia kill | KB-3-1 cytotox | SW480 rerep | KB-V1 MDR tox
Cc1nn(CC(O)COc2ccc3c(c2)CCC3)c(C)c1Br (configuration not stated) | -2% | 10% | 16 | i | -1% | ?
Cc1cc(C)nc(N2CCC(C(=O)N3CCN(c4cc(Cl)ccc4C)CC3)CC2)n1 | -22% | ? | 4 | ? | ? | 4.1µM*
CC(CC(=O)Nc1ccc2c(c1)c(=O)n(C)n2-c1ccc2ccccc2c1)C(F)(F)F (configuration not stated) | / | / | / | 5.8µM* | / | 5.8µM*
CNc1c(Cl)cc(/C=C2\C=Cc3ccccc32)cc1Cl | / | / | / | i | / | i
COc1ccc(N2CCN(C(=O)CNC(=O)Cc3ccccc3)CC2)cc1 | 3% | 0% | 24 | / | 6% | /
O=C(CNS(=O)(=O)c1ccc(F)cc1)N1CCN(c2ccc(F)cc2)CC1 | 2% | -1% | 13 | i | 0% | i
COc1ccc(/C=C2\CCn3c2nc2ccccc2c3=O)cc1OC | 151% | -1% | -10 | i | -3% | i
CCN(CC)Cc1c(O)ccc2c(=O)c(-c3ccc(Cl)cc3)coc12 | 68% | ? | -1 | i | -13% | i
COc1ccc(-c2cc(C(F)F)nc(-n3nc(C)cc3C)n2)cc1 | -7% | 15% | -21 | i | -6% | 23µM*
CCC(C)n1c(=N)c(S(=O)(=O)c2ccccc2)cc2c(=O)n3ccccc3nc21 (configuration not stated) | / | / | / | i | / | ?
O=C(COc1cccnc1[N+](=O)[O-])Nc1cccc(S(=O)(=O)N2CCOCC2)c1 | -4% | 4% | -5 | i | 1% | i
O=Nc1c(-c2c(O)[nH]c3cc(Br)ccc23)[nH]c2ccccc12 | ? | -8% | -4 | ? | ? | 21µM*
COc1cc(OC)nc(NC(=O)CN2CCN(c3ccc(F)cc3)CC2)n1 | 2% | 5% | -12 | i | -12% | 23µM*
CC1=C(C(N)=O)C(c2ccc(C)cc2)n2nc(SCc3ccccc3)nc2N1 (configuration not stated) | / | / | / | i | / | i
Cc1ccc(-c2cccc(C3CC=CC4C3C(=O)N(Cc3ccccc3)C4c3cc(C)ccc3F)c2)cc1 (configuration not stated) | 0% | -1% | -5 | 21µM* | -1% | i
COc1cc2c(cc1NCc1ccc3c(c1)OCO3)oc1ccccc12 | -19% | 10% | -6 | ? | -4% | i
O=c1[nH]c(-c2ccc(O)cc2)nc2scc(-c3cccs3)c12 | i | 7.3µM* | -23 | i | 12% | i
OC(CN1CCCCC1)Cn1c2ccccc2c2cc(Br)ccc21 (configuration not stated) | -2% | ? | -10 | ? | ? | 16µM*
CCCCC(=O)NC(=S)NNC(=O)c1ccc(OC)cc1 | 2% | -1% | -22 | 23µM* | -13% | ?
Cc1ccsc1CCN1C(=O)N(c2ccccc2)C(=O)C1CC(=O)Nc1ccc(Cl)cc1 (configuration not stated) | / | / | / | i | / | i
Cn1c(=O)c2c(n3cnnc13)-c1ccccc1CC21CCCC1 | -3% | -4% | -21 | i | -3% | 23µM*
Nc1ccccc1N1C(=O)c2cccc3cccc(c23)C1=O | 4% | 8.2µM* | 16 | i | 18µM* | ?
C=CC(=O)N1CCC[C@@H](n2nc(-c3ccc(Oc4ccccc4)cc3)c3c(N)ncnc32)C1 | / | / | / | ? | / | 22µM*
Cc1ccc(N=C2C(=O)Nc3ccccc32)cc1 | 6% | 1% | 8 | i | -12% | i
COc1ccc(C(=O)N(CCc2ccccc2)Cc2ccccc2)c(OC)n1 | -2% | ? | -10 | ? | 11% | 8.2µM*
SMILES | ASM inhibitor | MCF10A rerep | Giardia kill | KB-3-1 cytotox | SW480 rerep | KB-V1 MDR tox
Cc1c(Br)c([N+](=O)[O-])nn1CCCC(=O)Nc1sc2c(c1C(N)=O)CCC(C)C2 (configuration not stated) | 11% | -25% | -3 | ? | -54% | 8.2µM*
COC(=O)c1cccc(NC(=O)C2CCN(S(=O)(=O)Cc3ccccc3)CC2)c1C | / | / | / | i | / | i
NNc1nc2cccnc2n(CCNc2ncc(C(F)(F)F)cc2Cl)c1=O | 17% | 21µM* | 7 | ? | 1% | ?
C[C@H]1CN([C@@H](C)CO)C(=O)Cc2cc(NC(=O)CCC(F)(F)F)ccc2O[C@H]1CN(C)S(=O)(=O)c1ccc(F)cc1 | -2% | 15µM* | 8 | 5.2µM* | ? | i
Cc1ccccc1-n1nc2c(c1NC(=O)c1c(-c3ccccc3Cl)noc1C)CS(=O)(=O)C2 | 1% | 2% | 28 | i | -1% | 8.2µM*
COc1cccc(N2CCN(C3=NS(=O)(=O)C(c4ccc(C)cc4)=C3C)CC2)c1 | / | / | / | i | / | i
Cc1nn(CC(=O)NCCCc2ccccc2)c(C)c1[N+](=O)[O-] | -2% | -1% | 1 | i | 0% | ?
COc1cccc(-c2cc(C(F)(F)F)nc(-n3nc(C)c(Br)c3C)n2)c1 | / | / | / | i | / | i
COc1ccc(S(=O)(=O)NCC(=O)N(CC(=O)NCc2ccco2)Cc2ccc(F)cc2)cc1 | 0% | 13% | 8 | i | -1% | i
O=C(CCC(=O)OCC(=O)c1ccccc1)Nc1cccc2cccnc12 | 3% | 16µM* | -1 | i | 18µM* | i
CC(NC(=O)C1CCN(S(=O)(=O)c2cnc[nH]2)CC1)c1ccccc1 (configuration not stated) | -1% | -3% | 1 | i | -6% | i
COCCn1c(SCc2ccc(F)cc2)nc2c1c(=O)[nH]c(=O)n2C | 5% | 0.46µM* | 27 | i | 8% | i
COc1ccc(CCNC(=O)COC(=O)Cn2cnc3ccccc32)cc1OC | 1% | -6% | -19 | i | 4% | i
COc1ccccc1N1CCN(C(=O)CN(Cc2ccccc2)S(C)(=O)=O)CC1 | 7% | 7% | 0 | i | 2% | 10µM*
c1ccc(CNc2ncnc3c2oc2ccccc23)nc1 | 6% | 6% | 19 | i | 0% | 21µM*
